# High-throughput results deposited in PubChem BioAssay by several laboratories.
# Hits are enriched below; roughly 4% of the tested compounds scored in any of these assays.
# Mtb bLac sens: beta-lactam sensitization of Mtb H37Rv | M. tuberculosis H37Rv growth with meropenem, percent inhibition | inhibition, % at 25 µM | 330,000 compounds, 0.27% hits | AID 434955;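 note: growth measured after seven days incubation then overnight dye step; 0% = bacteria only wells and 100% = bacteria with antibiotic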
# RecA splice inh: Mtb RecA intein splicing inhibition; P9WHJ3; cell-free RecA intein splicing, fluorescence; inhibition, % (no concentration beside the values); 290,000 compounds, 0.75% hits; AID 2221; in the data active = inhibition above about 30%; inconclusive = no clear call, values can overlap the other calls;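 note: 0% = vehicle wells and 100% = reference inhibitor control wells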
# UGM FP inh: blocks M. tuberculosis UGM enzyme; inhibition, % at 10 µM; purified UGM, fluorescence polarization probe displacement; AID 504406; 320,000 compounds, 0.06% hits; P9WIQ1; in the data active = inhibition above about 10%, passing the limit was not always enough; inconclusive = no clear call, values can overlap the other calls
# Rv3671c protease: inhibitors of M. tuberculosis serine protease Rv3671c | P9WHR9 | inhibition, % at 5.96 µM | 320,000 compounds, 0.048% hits; in the data active = inhibition above about 38%;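 note: extracellular domain of Rv3671c used as enzyme; 0% = enzyme with DMSO and 100% = no enzyme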
# Target sequence (P9WHR9 whole entry, looked up, the tested form may be a part): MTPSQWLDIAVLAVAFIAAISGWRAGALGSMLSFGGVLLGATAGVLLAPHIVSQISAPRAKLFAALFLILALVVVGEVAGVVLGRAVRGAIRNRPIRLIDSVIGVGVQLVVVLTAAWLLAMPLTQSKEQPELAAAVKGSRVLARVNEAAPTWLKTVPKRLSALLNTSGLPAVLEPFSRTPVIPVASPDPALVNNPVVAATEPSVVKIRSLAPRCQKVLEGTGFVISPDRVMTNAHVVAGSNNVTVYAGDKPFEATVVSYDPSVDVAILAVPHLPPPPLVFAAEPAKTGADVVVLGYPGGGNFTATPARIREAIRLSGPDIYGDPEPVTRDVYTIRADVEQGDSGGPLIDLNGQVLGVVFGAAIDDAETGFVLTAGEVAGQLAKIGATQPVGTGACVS
# GDH-TPI inh: inhibits GDH-TPI coupling enzymes, artifact for Mtb FBA screen; GDH-TPI coupled enzyme counterscreen, NADH absorbance; inhibition, % at 4.8 µM; 360,000 compounds, 1.2% hits; AID 588335; in the data active = inhibition above about 30%;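 note: 0% = DMSO wells and 100% = wells lacking the enzyme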
# FBA Mtb inh: Mtb fructose-bisphosphate aldolase inhibition | P9WQA3 | purified M. tuberculosis FBA, fluorescence read-out | inhibition, % at 1 µM | 360,000 compounds, 2.3% hits | AID 588726; in the data active = inhibition above about 27%;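 note: 0% = vehicle and 100% = reference inhibitor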
# GFP chromo cs: counter-screen: blocks GFP chromophore formation. shares compounds with RecA splice inh. 2,100 compounds, 83% hits. cell-free GFP chromophore formation, fluorescence. EC50, µM
# Active calls of the source: *; ? = inconclusive; . = no result shown. Unless noted, the rule behind the calls is not given here.
SMILES,Mtb bLac sens,RecA splice inh,UGM FP inh,Rv3671c protease,GDH-TPI inh,FBA Mtb inh,GFP chromo cs
CCCn1c(CC)nc([N+](=O)[O-])c1S(=O)(=O)c1ccccc1,96.8,46.2*,2.1,-7.5,8.4,0.9,>38
CCOC(=O)c1cc(S(=O)(=O)N2CCN(C3CCCCC3)CC2)cn1C,-3.4,-1.6,-0.8,-4.5,1.7,-1.0,.
CC(=O)Nc1cccc(-c2cnc(N)c(C(=O)c3cccnc3)n2)c1,-2.8,.,0.9,-1.2,-1.2,1.7,.
COc1cc(CC(=O)N2C[C@H]3C[C@@H](C2)c2cccc(=O)n2C3)cc(OC)c1OC,-2.7,.,1.0,0.1,6.2,0.3,.
CC1CCc2c(c3ccccc3n2C(=O)CCl)C1 (stereo unspecified),0.9,40.9*,-3.1,-5.0,-8.6,-2.2,0.694*
N#CCCN(C(=O)COC(=O)c1ccc(Cl)nc1)c1ccc2c(c1)OCCO2,.,.,.,.,3.6,-1.1,.
O=C(NCC1(c2ccccc2)CCCC1)C1(c2ccccc2)CCCC1,31.8,30.1*,-2.3,-3.5,-10.6,0.1,>38
CC(C(=O)Nc1ccc2c(c1)OCCO2)N(C)CC(=O)Nc1ccccc1Br (stereo unspecified),.,.,.,.,-7.0,1.4,.
COc1ccc(/C=C2/C(=O)N(c3cccc(F)c3)N=C2C)c(OC)c1,-1.6,46.1*,0.7,-6.3,15.7,1.0,>38
COc1ccccc1N1CCN(S(=O)(=O)c2cc(-c3cc(C)no3)ccc2C(C)C)CC1,-2.4,-4.5,-3.9,5.0,-2.6,-1.1,.
CCN1/C(=C/C=C/c2sc3ccccc3[n+]2CC)Sc2ccccc21,81.0,19.8,-2.3,-368.7,15.0,4.7,.
COC(=O)[C@]1(C)N[C@H](CN(C)C(=O)Nc2ccc(OC)cc2)[C@@H]2C(=O)N(Cc3ccccc3)C(=O)[C@@H]21,-6.0,.,3.5,1.4,4.5,-0.8,.
COc1ccccc1C(=O)Nc1ccc(OCC(=O)N2CC(C)CC(C)C2)cc1 (stereo unspecified),5.7,.,2.0,0.5,0.4,4.0,.
Cn1c(O)c(C2=NN(C(=O)CCl)C(c3ccccc3)C2)c(=O)n(C)c1=O (stereo unspecified),42.4,45.2*,0.5,2.4,17.2,3.3,5.75*
COc1ccc(C(c2c(C)[nH]n(-c3ccccc3)c2=O)c2c(C)[nH]n(-c3ccccc3)c2=O)cc1OC,6.8,98.4*,0.6,-213.8,-3.8,-2.7,1.27*
O=C(Nc1ccc(N2CCOCC2)cc1)Nc1ccc2nsnc2c1,-3.5,54.3*,-0.7,5.3,-3.7,-0.9,>38
Cc1ccc(C(C[N+](=O)[O-])c2c(C)[nH]n(-c3ccccc3)c2=O)cc1 (stereo unspecified),94.8,92.7*,4.8,-67.1,24.7,1.1,7.29*
Cc1ccc(O)c(C(=O)c2cnn(C(=O)Cc3csc(C)n3)c2)c1,-2.8,.,-1.2,3.7,12.7,5.6,.
Cn1cnc([N+](=O)[O-])c1S(=O)(=O)c1cccc(Cl)c1,100.3,60.6*,0.6,-4.0,1.9,0.3,26.9*
CC(=O)n1cc(N(C(=O)CCl)c2ccc([N+](=O)[O-])cc2)c2ccccc21,98.9,90.3*,-0.7,9.6,1.5,-0.2,2.28*
O=C(O)CC1OCC=C2CN3CCC45C6=CC(=O)C(=O)C([N+](=O)[O-])=C6NC4C1C2CC35 (stereo unspecified),?,85.2*,1.6,-115.7,-2.1,-1.1,7.13*
COC(=O)COc1c(Cl)cc(C(c2c(C)[nH][nH]c2=O)c2c(C)[nH][nH]c2=O)cc1OC,0.1,95.7*,-2.4,.,10.0,4.3,0.577*
COc1ccccc1NS(=O)(=O)c1cccc(NS(=O)(=O)c2cc(C(=O)O)ccc2Cl)c1,.,.,.,.,19.5,2.4,.
CCOC(=O)c1c(C)oc2c1c1c(c3ccccc32)OCN(CCCC(=O)O)C1,94.4,89.7*,0.5,2.9,-5.3,0.9,19.9*
Cc1ccc(S(=O)(=O)Nc2ccc3nc(C)sc3c2)cc1,-4.6,-1.7,-2.1,0.5,-3.5,-1.5,.
SMILES,Mtb bLac sens,RecA splice inh,UGM FP inh,Rv3671c protease,GDH-TPI inh,FBA Mtb inh,GFP chromo cs
N#CC(C#N)=C(Nc1ccc(F)cc1)SCc1cccc(Br)c1,-0.2,55.3*,1.5,-0.4,19.4,-5.0,4.72*
CN(c1ccccc1)S(=O)(=O)c1nnc(NC(=O)c2ccco2)s1,1.9,-0.5,0.6,1.8,27.5,0.9,.
c1ccc(Nc2nc(NCc3ccco3)c3ccccc3n2)cc1,97.2,37.6*,-2.3,-3.2,-2.3,4.3,26.4*
COc1ccc(N(C(=O)CCl)C(C(=O)NC2CCCCC2)c2cccnc2)cc1 (stereo unspecified),4.3,75.1*,-2.9,-4.8,-7.9,1.4,11*
COc1ccccc1N1CCN(C(=O)[C@@H]2CCCN2C2=NS(=O)(=O)c3ccccc32)CC1,.,.,.,.,7.1,2.0,.
COc1cc(/C=C2/C(=O)N(c3ccccc3)N=C2C)ccc1OS(=O)(=O)c1ccccc1,5.0,69.7*,-0.4,-183.6,.,.,1.85*
Cc1cc(C)n(-c2ccc([N+](=O)[O-])cc2)n1,-4.8,42.5*,-3.8,-13.2,15.0,1.9,>38
CCOC(=O)C1CCN(C(=O)C2CCCN(S(=O)(=O)c3ccc(OCC)c(Cl)c3)C2)CC1 (stereo unspecified),-10.0,0.3,0.9,2.4,5.6,-0.4,.
COc1cc(C(c2c(C)[nH][nH]c2=O)c2c(C)[nH][nH]c2=O)cc([N+](=O)[O-])c1O,0.7,97.2*,6.9,-1.9,13.1,-12.4,0.446*
CC1=C(CC(=O)c2ccc(Cl)cc2)C(=O)c2ccccc2C1=O,4.3,68.4*,1.1,-37.7,11.2,-0.8,11.3*
COCc1c(C(=O)OCC(=O)N2CCCC2=O)oc2ccccc12,-4.8,.,-0.1,4.9,-1.8,8.6,.
O=C(c1ccccc1F)N(Cc1cccnc1)Cc1cc2cc3c(cc2[nH]c1=O)OCCO3,-5.7,-4.8,3.5,2.7,8.8,26.1,.
Cc1ccc(C(=O)NC2(O)C(=O)c3ccccc3C2=O)cc1C,-1.6,68.2*,0.3,-126.0,-2.3,-0.1,12.1*
CCOC(=O)N1C(=O)[C@](c2ccc(Cl)cc2)(C(C)C)N1C(=O)OCC,5.8,34.0*,-1.3,-0.4,4.0,-0.6,3.5*
COc1ccc(N/N=C(\C#N)C(=N)SCc2ccccc2)cc1,.,55.2*,.,.,-5.2,-2.1,24.1*
O=c1cc(-c2ccccc2)[nH]n1-c1ccc([N+](=O)[O-])cc1,-3.9,45.7*,-4.1,-11.4,19.1,-2.3,30.4*
